Source: PubChem
Pf Dd2 inh: blocks in vitro growth of P. falciparum Dd2; actives 4.3% (n = 120,000); P. falciparum Dd2 growth, SYBR Green, 72 h; AID 1347417; Potency, µM (top dose mostly 28.9 µM), for the others: at the highest dose activity, negative = inhibition, usual class: inhibitors; active = well fitted inhibition curve with a large enough effect;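 also: plate controls were DMSO vehicle for no effect and reference drug for full effect; nearly all actives have a fitted effect of over 65% in size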
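Infected erythrocytes (Dd2, 0.3% parasitemia, 2.5% hematocrit final) are added to compound in RPMI-1640/Albumax II medium, grown 72 h at 37C in low oxygen, then lysed with saponin/Triton-X containing SYBR Green and read by fluorescence.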
Active calls of the source: *; i = inactive; [ ] = dose if it differs, or a comment. Shown is part of a subset that was picked to be rich in hits. Potency is read from the fitted curve at half-maximal effect.

SMILES	Pf Dd2 inh
COC[C@@H]1CN(C(=O)c2ccc(C#N)cc2)C[C@H]1c1ccccn1	2%
CCc1ccccc1NC(=O)c1c(NC(=O)c2ccccc2)sc2c1CCCC2	42%
COc1ccc(-c2nnc3n2CCN([S+](=O)([O-])c2ccc(C(F)(F)F)cc2)C3)cc1	-14%
CCOC(=O)CCNC(=O)NCC(=O)N1CCCCCNC(=O)CC1c1ccccc1 (stereo not drawn)	11%
COc1cccc(CN2C(=O)c3ccccc3Sc3ccc(C(=O)NCCc4ccc(Cl)cc4)cc32)c1	11µM*
CCc1noc(-c2cccn3c(CNC(=O)c4ccccn4)nnc23)n1	-26%
COCC1CN(S(=O)(=O)c2cc(Cl)ccc2OC)CC12CCNCC2 (stereo not drawn)	-25%
CCOc1ccc(CN2C(=O)c3ccccc3Sc3ccc(C(=O)NCCc4ccccc4)cc32)cc1	-18%
O=C(NCCc1noc(-c2ccccc2)n1)c1n[nH]c2ccccc12	-16%
Cc1ccc(CNC(=O)c2ccc3nc(SCc4ccc(F)cc4)[nH]c3c2)cc1	i
CCc1ccc(NC(=O)CSc2nc(-c3ccc(C)cc3)nc3c2Cc2c(CO)cnc(C)c2O3)cc1	-27%
CC(=O)NC[C@@H]1C=C(C)[C@H](CC(=O)N2CCN(C(C)=O)CC2)C[C@H]1C(C)C	-12%[44.1 µM]
Cc1ccc(-n2c(C3CCN(C(=O)Cc4ccc(Cl)cc4)CC3)n[nH]c2=O)cc1	13µM*
COc1ccc(NC(=O)NCC2CCN(Cc3ccccc3F)CC2)c(OC)c1	11%
O=C1[C@@H]2C[C@@H](CN2C(=O)C2CC2)Oc2ccccc2N1Cc1ccc(OC(F)(F)F)cc1	i
COCCn1nnnc1C1CC2(CCOCC2)C(=O)N1Cc1cc(F)cc(F)c1 (stereo not drawn)	1%
Cn1nc(C(=O)N2CCOCC(O)(CN3CCCC3)C2)ccc1=O (stereo not drawn)	2%
Cc1cc(C)n(-c2nnc(Nc3ccc(C(C)C)cc3)c3ccccc23)n1	6%
CC(C)c1ccc(CN2CC(CNC(=O)c3cnn(C)c3)C3(C2)CN(c2ccccc2)C3)cc1 (stereo not drawn)	i
CN(C)c1ccc(CN2CCNc3cc(Nc4ccccc4)ncc3C2)cc1	5.6µM*
CN(Cc1ccc(-c2ccccc2)cc1)Cc1cccc(C(F)(F)F)c1	-6%
Cc1ccccc1-c1cnc2n[nH]c(-c3ccccc3)c2n1	i
c1ccc(-c2cc3c(cn2)CN(Cc2ccc4[nH]ccc4c2)CCN3)cc1	6.3µM*
CCOc1ccccc1NC(=O)N1C[C@@H](F)C[C@H]1C(=O)N1CCc2ccccc2C1	48%
Cn1cc(CN2CCC(C3CCN(S(C)(=O)=O)CC3)C2)c2ccccc21 (stereo not drawn)	3.5µM*
SMILES	Pf Dd2 inh
COc1ccc(CNC(=O)C(=O)Nc2cc(Cl)ccc2OC)cc1	i
Cc1ccccc1Nc1c(-c2ccc(Br)cc2O)nc2sccn12	2.5µM*
COc1ccc(-c2cc(N3CCC(NC(=O)c4ccc(C)c(C)c4)C3)n[nH]2)cc1 (stereo not drawn)	-4%
COc1ccc(S(=O)(=O)N2CCCCC2)cc1C(=O)Nc1cccc(C(F)(F)F)c1	i
CS(=O)(=O)N(C1CC1)C1CCOC2(CCN(C(=O)c3ccc(F)cc3)CC2)C1 (stereo not drawn)	i
O=C(C1CCOCC1)N1CCC(Oc2ccccc2-c2nc(-c3ccccc3)no2)C1 (stereo not drawn)	i
O=C(COc1ccccc1)N1CC[C@H]2COC(=O)N2c2cc(F)ccc2C1	-4%[44.1 µM]
COc1cc(CNCCSc2nnnn2C)cc(Cl)c1OCc1ccccc1	i
O=C(c1ccc2c(c1)N(Cc1cccc(Cl)c1)C(=O)c1ccccc1S2=O)N1CCC(Cc2ccccc2)CC1 (stereo not drawn)	-25%
CCOc1ccc(NC(=O)NCC2CCOCC2)cc1	3%
COCC(=O)N[C@@H]1CN(Cc2cnn(C(C)C)c2)C[C@H]1CO	19%
CCN(CCOC)Cc1cn(C)nc1-c1ccc(C2CCCCC2)cc1	10µM*
Cn1cnc(S(=O)(=O)N2CCCC(C(=O)NCCCN3CCCCCC3)CCNC(=O)CC2)c1 (stereo not drawn)	-9%
CC#CCn1cc2c3c(cccc31)[C@H](CC(C)C)N[C@H](C(=O)NCc1ccc(OC)cc1)C2	-30%
CC(C)C(=O)Nc1ccc2nc(SCC(=O)N3CCOCC3)sc2c1	5%
Cc1cc(CN2C[C@@H](CO)[C@H](NC(=O)c3ccccc3)C2)n(C)n1	35%
CCOc1ccccc1CN1CCN(C(=O)CC2CCOCC2)CC1	-18%
CCOCC(=O)N1CCC(Nc2nccnc2OC)CC1	49%[5.79 µM]
Clc1ccc(-c2cnc([C@@H]3COCCN3Cc3ccccc3)[nH]2)s1	i
CCCCC(=O)N1CCC2(CC1)SCC(=O)N2c1ccc(OC)cc1	-17%
O=C(COc1ccc(-c2nnc3n2CCCC3)cc1)NCc1ccc2c(c1)OCO2	10µM*
COc1ccc(-c2noc(-c3nnn(-c4ccc(C)cc4C)c3C)n2)cc1	25%
COc1cc(CN2CCC3(CC2)CC(O)CCO3)cc(OC)c1 (stereo not drawn)	-8%
O=C1NC2(CCN(Cc3ccccc3)C2)COc2ccccc21 (stereo not drawn)	10µM*
CC(CCN1CCOCC1)NC(=O)c1cccc(NCC(=O)O)c1 (stereo not drawn)	-29%
SMILES	Pf Dd2 inh
O=C(CN1CCCc2nc(C3CC3)ncc2C1=O)NCCc1c[nH]c2ccccc12	10µM*
COc1ccc(-c2cn3cc(C(=O)NCC(N)=O)nc3c(=O)n2CC2CC2)c(F)c1	-28%
O=C(Nc1ccc2ncnc(N3CCCC3)c2c1)c1cccc(Br)c1	-20%
O=C(Cn1c(SCc2cccc(F)c2)nc2ccncc21)Nc1ccc(Cl)cc1F	28%
CS(=O)(=O)N[C@@H]1[C@@H](NC(=O)CCC2=NNC(=O)CC2)[C@H]2CCO[C@H]21	-6%
COCc1cc(NCC(O)COc2ccc(Cl)c(C)c2)ncn1 (stereo not drawn)	-3%
CCCCCCNC(=O)Cc1csc2nc(C)c(-c3cc(C)n(-c4cccc(C)c4)n3)c(=O)n12	2µM*
COc1ccccc1-c1nnc([C@H]2CCN(Cc3ccc(F)cc3)C2)o1	i
CN1CCN(C(=O)c2ccc3c(c2)N(Cc2ccc(F)cc2)C(=O)c2ccccc2S3=O)CC1 (stereo not drawn)	4µM*
COc1cncc(Nc2cnc3ccc(-c4cccc(CO)c4)nn23)c1	13µM*
O=C(c1ccccc1)N1CCn2c(nn(-c3ccc([N+](=O)[O-])cc3)c2=O)C1	3%
O=C(NCC(c1cccnc1)N1CCOCC1)C(=O)Nc1ccc(Cl)cc1 (stereo not drawn)	-14%
O=c1c2ccccc2n(Cc2c(F)cccc2Cl)c(=O)n1Cc1ccccc1	-2%
Cc1ccc(-n2c(-c3ccco3)nc3c(cnn3-c3ccccc3C)c2=O)cc1	i
c1ncc(CN2CC(Oc3ccc4c(c3)OCO4)C2)s1	i
